Screening data: PubChem, several laboratories
CSC inhib = cancer stem cell inhibition; cancer stem cell-like cells viability, luminescence; inhibition, % at 7.5 µM; 1.1% of 300,000 active; AID 2717; in the data active = inhibition above about 75%; inconclusive = no clear call, values can overlap the other calls; tested in HMLE shEcad cells
ALR inh = blocks human ALR sulfhydryl oxidase activity | purified ALR, DTT oxidation, H2O2 HRP-luminol luminescence | inhibition, % (test concentration not listed) | AID 485317 | 3.8% of 290,000 active;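 active = mean replicate inhibition above about 79%, with every replicate also reaching it, limit read from the data; inconclusive = only one of the two criteria met; inactive = mean below limit and not every replicate reaching it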
PP1 inh = PP1-alpha (human) inhibition in PP5 counter-screen | 0.9% of 320,000 active | inhibition, % at 6.7 µM | purified PP1alpha, OMFP fluorescence | AID 2235 | P62136;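 active = inhibition above the mean inhibition of all tested compounds plus 3 SD, computed separately for each screening campaign, cut at about 15% in these data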
PP5 inh = blocks human protein phosphatase 5 activity. purified PP5c, OMFP substrate fluorescence. inhibition, % at 6.7 µM. 0.18% of 320,000 active;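 active = inhibition above the campaign's mean inhibition across all tested compounds plus 3 SD, cut at about 9.5% in these data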;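 also: 0% = DMSO only and 100% = 100 µM cantharidin control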
Target sequence (P53041 whole entry, looked up): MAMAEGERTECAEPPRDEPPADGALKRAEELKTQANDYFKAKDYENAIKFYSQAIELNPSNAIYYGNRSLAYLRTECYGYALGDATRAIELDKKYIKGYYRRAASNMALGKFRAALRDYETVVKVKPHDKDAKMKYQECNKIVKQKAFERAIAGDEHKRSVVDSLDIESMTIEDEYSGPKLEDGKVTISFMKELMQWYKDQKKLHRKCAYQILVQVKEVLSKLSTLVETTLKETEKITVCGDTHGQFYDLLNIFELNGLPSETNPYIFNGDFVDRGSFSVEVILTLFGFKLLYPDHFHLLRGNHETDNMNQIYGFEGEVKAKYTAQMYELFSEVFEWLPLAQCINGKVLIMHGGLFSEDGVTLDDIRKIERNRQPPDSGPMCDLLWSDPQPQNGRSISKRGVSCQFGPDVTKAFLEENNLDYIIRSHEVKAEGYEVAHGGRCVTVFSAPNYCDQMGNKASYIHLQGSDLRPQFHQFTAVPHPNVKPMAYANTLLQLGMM
Calb FLC = affects C. albicans growth with fluconazole; C. albicans CaCi-2 (fluconazole-resistant clinical isolate) + fluconazole, Alamar Blue growth, 48 h; growth inhibition, % (no concentration beside the values); 0.57% of 300,000 active; AID 1979;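 active = growth inhibition above about 58% in most replicates, limit read from the data, passing the limit was not always enough; inconclusive = exactly half the replicates above a set limit; inactive = most replicates below a set limit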;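 also: all wells also contain fluconazole at 8 µg/ml as a sub-toxic cotreatment; 0% = median of DMSO wells and 100% = median of geldanamycin control wells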
An asterisk follows results filed as active. Most compounds without a hit are left out; they make up all but 5.4% or so of the library.

`COc1cc(C)c(-c2cc(C(=O)O)c(C)o2)cc1C(C)C` gave CSC inhib -3, ALR inh 97*, PP1 inh 0, PP5 inh 3 and Calb FLC 2.
For CCOc1ccc2nc(NC(=S)N(C)C)sc2c1 the results were ALR inh 26, PP1 inh -1, PP5 inh 4 and Calb FLC 104*.
O=C(O)c1ccc(N2C(=O)CC(N3C(=O)/C(=C/c4ccc(Cl)cc4)SC3=S)C2=O)cc1 (centres undefined) was read as CSC inhib 11, ALR inh 100*, PP1 inh 8, PP5 inh -1 and Calb FLC -4.
For CCOC(=O)c1c(NC(=O)C2CC(Cl)=CCC2C(=O)O)sc2c1CCCCC2 (centres undefined) the results were CSC inhib -1, ALR inh 98*, PP1 inh 14, PP5 inh 3 and Calb FLC -3.
Cc1ccccc1Nc1ncccc1C(=O)N1CCOCC1 was read as CSC inhib -2, ALR inh -4, PP1 inh -3, PP5 inh -3 and Calb FLC 109*.
Screening COc1ccc(OC)c(S(=O)(=O)NC2CCCCC2)c1 returned PP1 inh -6, PP5 inh 0 and Calb FLC -8.
COC(=O)CC1C(=O)NCCN1C(=O)CSc1nc2cc(Cl)ccc2o1 (centres undefined) was read as ALR inh -1, PP1 inh -5, PP5 inh -2 and Calb FLC 15.
`COc1cc(/C=C2/C(=O)NN(c3ccccc3)C2=O)cc(Br)c1O` gave CSC inhib -14, ALR inh 99*, PP1 inh 3, PP5 inh -2 and Calb FLC -17.
For Cn1c(N)c(C(=O)Nc2ccccc2)c(=O)[nH]c1=O the results were CSC inhib -4, ALR inh -11, PP1 inh -1, PP5 inh 0 and Calb FLC 15.
`Cc1nn(-c2ccccc2)c(N)c1N=Nc1ccc(Cl)cc1` gave CSC inhib 79*, ALR inh -3, PP1 inh 0, PP5 inh 0 and Calb FLC 98*.
Screening O=c1c2ccccc2c2ccccc2c(=O)n1CC1CCCO1 (centres undefined) returned CSC inhib -8, ALR inh 99*, PP1 inh -5, PP5 inh 2 and Calb FLC -13.
`CCOc1cccc(C2C(C(=O)c3ccc(C)o3)=C(O)C(=O)N2Cc2ccccc2)c1` (centres undefined) gave Calb FLC 14.
Screening Cc1ccc(NC(=O)CN(C)C(=O)Cn2ncc(Cl)c(Cl)c2=O)cc1 returned CSC inhib 110*, ALR inh 7, PP1 inh -7, PP5 inh 1 and Calb FLC 20.
`COc1nc(NC2CCCCC2)nc(NC(C)(C)C)n1` gave CSC inhib 3, ALR inh 33, PP1 inh 1, PP5 inh -2 and Calb FLC -3.
`c1ccc(CN2CCN(Cc3nnc(-c4ccccc4)o3)CC2)cc1` gave CSC inhib 1, ALR inh 12, PP1 inh -4, PP5 inh -2 and Calb FLC 2.
Cc1c(OCc2nn[nH]n2)ccc2c3c(c(=O)oc12)CCC(C)C3 (centres undefined) was read as CSC inhib -2, ALR inh 98*, PP1 inh -3, PP5 inh 0 and Calb FLC -6.
CC(=O)c1ccc(N2CCN(c3ccccc3O)CC2)c([N+](=O)[O-])c1 was read as CSC inhib 6, ALR inh 99*, PP1 inh 4, PP5 inh 0 and Calb FLC 19.
Screening COc1cccc(N2CCN(CC(=O)NC3=Nc4ccccc4N=C(C)C3c3ccccc3)CC2)c1 (centres undefined) returned CSC inhib 4, PP1 inh 4, PP5 inh -2 and Calb FLC 12.
For COC(=O)c1ccc(NC(=O)COc2ccc(C3C(C#N)=C(N)Oc4c3ccc3ccccc43)cc2OC)cc1 (centres undefined) the results were CSC inhib -11, ALR inh -6, PP1 inh 16*, PP5 inh 3 and Calb FLC 18.
Cc1cc(Cl)c(S(=O)(=O)Nc2ccc3c(c2)OCCO3)cc1OCC(=O)NC1CCCCC1 was read as CSC inhib -15, ALR inh 5, PP1 inh 2, PP5 inh 2 and Calb FLC 53.
O=C(CCCCl)Nc1nc(-c2ccc3c(c2)OCCO3)cs1 was read as CSC inhib -4, ALR inh -15, PP1 inh 5, PP5 inh 3 and Calb FLC -9.
`COC(=O)Nc1ccc(S(=O)(=O)N2CCCc3ccccc32)cc1` gave CSC inhib 80*, ALR inh -14, PP1 inh -2, PP5 inh 3 and Calb FLC 24.
`CC(=O)CC(=O)Nc1ccc(Nc2ccccc2)cc1` gave ALR inh 99*, PP1 inh -1, PP5 inh 2 and Calb FLC 1.
Screening O=C(CCc1ccccc1)Nc1nnc(-c2ccc3c(c2)CCCC3)o1 returned CSC inhib 10, PP1 inh 20*, PP5 inh -1 and Calb FLC 12.
S=C(c1ccc(-c2ccc(Cl)cc2Cl)o1)N1CCCC1 was read as CSC inhib 0, ALR inh 96*, PP1 inh -5, PP5 inh 1 and Calb FLC -4.
`O=C(Cn1ccccc1=S)c1ccc(Cl)c(Cl)c1` gave CSC inhib 5, ALR inh 24, PP1 inh -4, PP5 inh 0 and Calb FLC 2.
O=C(NCCO)C(=O)Nc1cc2c3c(c1)CCN3C(=O)CC2 was read as CSC inhib -8, PP1 inh -4, PP5 inh -1 and Calb FLC 32.
Screening Cc1cc(NC(=O)c2ccc([N+](=O)[O-])o2)ccc1NC(=O)c1ccco1 returned Calb FLC 58*.
For O=C(O)C(O)C(O)C(O)C(O)C(=O)O (stereo not drawn) (tested in a mixture with another compound) the results were CSC inhib -3, ALR inh -8, PP1 inh -2 and PP5 inh -2.
Screening CC(=O)Nc1ccc(NC(=O)/C=C/c2ccc3c(c2)OCO3)cc1 returned CSC inhib 48, ALR inh -1, PP1 inh -6, PP5 inh 2 and Calb FLC 1.
Cc1ccc(S(=O)(=O)NCc2ccc(C(=O)NCCCN3CCN(C)CC3)cc2)cc1 was read as CSC inhib -15, PP1 inh -7, PP5 inh -2 and Calb FLC 6.
Screening C=CCNC(=O)c1onc(CSc2ccc(C)c(C)c2)c1C(=O)O returned CSC inhib 20, ALR inh 98*, PP1 inh 3, PP5 inh 1 and Calb FLC 9.
Screening CC(C)c1cc(C(N)=O)c(NC(=O)C2CCC2)s1 returned CSC inhib 13, ALR inh 97*, PP1 inh -2, PP5 inh 1 and Calb FLC 3.
Cc1ccc(-c2csc(N(Cc3ccccc3)C(=O)COc3ccccc3)n2)cc1 was read as CSC inhib -8, ALR inh -5, PP1 inh -2, PP5 inh 0 and Calb FLC 0.
